# T1: DOK1 151-256 IRS (domain begin residue: 151, domain end residue: 256), Q99704
# T1 chain: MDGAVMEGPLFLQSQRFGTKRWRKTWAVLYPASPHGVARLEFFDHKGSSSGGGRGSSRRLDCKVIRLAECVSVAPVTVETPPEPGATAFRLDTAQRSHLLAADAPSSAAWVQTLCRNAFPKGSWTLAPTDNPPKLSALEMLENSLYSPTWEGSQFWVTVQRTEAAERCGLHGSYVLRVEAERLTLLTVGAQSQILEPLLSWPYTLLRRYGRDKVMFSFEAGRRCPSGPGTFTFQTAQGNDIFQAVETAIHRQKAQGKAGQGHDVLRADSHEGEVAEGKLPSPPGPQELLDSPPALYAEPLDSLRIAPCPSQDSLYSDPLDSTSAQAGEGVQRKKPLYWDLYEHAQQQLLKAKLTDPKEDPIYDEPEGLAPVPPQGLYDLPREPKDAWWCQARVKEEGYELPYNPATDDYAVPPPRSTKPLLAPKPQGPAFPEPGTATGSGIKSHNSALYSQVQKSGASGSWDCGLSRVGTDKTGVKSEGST
# T2: DOK2 146-252 IRS (domain begin residue: 146, domain end residue: 252), O60496
# T2 chain: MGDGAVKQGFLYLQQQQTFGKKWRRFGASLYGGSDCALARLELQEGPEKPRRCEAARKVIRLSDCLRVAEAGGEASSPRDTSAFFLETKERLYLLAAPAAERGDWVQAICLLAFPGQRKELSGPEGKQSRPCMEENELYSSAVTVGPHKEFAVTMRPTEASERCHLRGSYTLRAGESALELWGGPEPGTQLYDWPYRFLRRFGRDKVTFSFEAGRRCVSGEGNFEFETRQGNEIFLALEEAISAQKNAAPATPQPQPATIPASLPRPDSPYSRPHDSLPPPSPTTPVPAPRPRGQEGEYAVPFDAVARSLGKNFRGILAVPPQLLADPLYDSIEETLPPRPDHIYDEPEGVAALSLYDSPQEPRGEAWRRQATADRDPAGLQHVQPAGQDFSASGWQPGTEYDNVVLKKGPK
# T3: DOK3 213-322 IRS (domain begin residue: 213, domain end residue: 322), Q7L591
# T3 chain: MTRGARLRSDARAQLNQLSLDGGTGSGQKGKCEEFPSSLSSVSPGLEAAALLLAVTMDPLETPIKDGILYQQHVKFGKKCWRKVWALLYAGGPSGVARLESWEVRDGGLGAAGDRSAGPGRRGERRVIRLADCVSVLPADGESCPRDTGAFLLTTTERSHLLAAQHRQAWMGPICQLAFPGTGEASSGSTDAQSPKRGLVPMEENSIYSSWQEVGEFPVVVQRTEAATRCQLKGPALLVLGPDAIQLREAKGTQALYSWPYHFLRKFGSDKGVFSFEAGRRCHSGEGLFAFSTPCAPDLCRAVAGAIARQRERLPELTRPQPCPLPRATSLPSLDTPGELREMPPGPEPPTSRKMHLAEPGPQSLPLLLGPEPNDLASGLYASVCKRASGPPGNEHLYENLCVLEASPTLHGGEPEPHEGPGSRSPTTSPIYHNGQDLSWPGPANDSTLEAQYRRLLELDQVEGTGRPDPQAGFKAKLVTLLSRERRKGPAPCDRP
# Tests used:
# Experiment in all cases: phage ELISA signal ratio (GST-PRM binding over GST background); higher = stronger binding of peptide-phage to the PRM
# [1] = target: T1, DOK1 151-256 IRS (domain begin residue: …
# Description: (§1)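 Phage-displayed random hexadecapeptides (Cys-free, flanked by invariant Gly linkers, fused to the M13 P8 major coat protein) were selected over 5 rounds against GST-fused human PRM domains. Individual clones from rounds 4-5 were tested by phage ELISA, and positive clones binding the target but not GST were sequenced. Values are the ELISA signal ratio of target over background (GST); the background signal is given separately.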
# [2] = target: T2, DOK2 146-252 IRS (domain begin residue: …
# Description: as §1
# [3] = target: DOK4 130-237 IRS (domain begin residue: 130, domain end residue: 237), Q8TEW6
# Chain of DOK4 130-237 IRS (domain begin residue: 130, domain end residue: 237), Q8TEW6 (Q8TEW6 whole entry): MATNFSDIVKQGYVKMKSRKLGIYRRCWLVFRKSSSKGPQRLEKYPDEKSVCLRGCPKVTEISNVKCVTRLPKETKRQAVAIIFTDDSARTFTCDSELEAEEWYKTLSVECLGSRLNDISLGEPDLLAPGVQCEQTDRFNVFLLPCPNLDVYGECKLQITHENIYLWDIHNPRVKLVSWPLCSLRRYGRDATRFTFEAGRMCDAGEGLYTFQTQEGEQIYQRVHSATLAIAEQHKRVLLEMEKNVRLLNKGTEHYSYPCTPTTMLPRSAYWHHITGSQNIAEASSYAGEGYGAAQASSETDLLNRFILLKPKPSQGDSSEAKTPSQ
# Description: as §1
# [4] = target: DEPDC6 20-129 DEP (domain begin residue: 20, domain end residue: 129)
# Description: as §1
# [5] = target: DOK5 130-237 IRS (domain begin residue: 130, domain end residue: 237), Q9P104
# Description: as §1
# [6] = target: T3, DOK3 213-322 IRS (domain begin residue: …
# Description: as §1
binder,measurement,setting,value
ADQWVWHYIMEMEQVR,phage ELISA signal ratio,[1],33
DEWKWFDMVGTQTQTP,phage ELISA signal ratio,[2],16.8
DLQWKWVYWHDLDDGE,phage ELISA signal ratio,[1],22.6
QWMGLSVEQFAMNPWY,phage ELISA signal ratio,[1],17.7
GWDDQIWTWSPMYMPV,phage ELISA signal ratio,[3],19
MQMTFLDMMEQYRLME,phage ELISA signal ratio,[4],33.8
DWVWTIPFEQVFSEVM,phage ELISA signal ratio,[5],4.96
MPWPMWEQYQQHMQWV,phage ELISA signal ratio,[1],19.7
PGEMQESNWLWKFVDW,phage ELISA signal ratio,[1],29.1
YDQTGWAWVHEMQDMV,phage ELISA signal ratio,[1],8.33
WVTWDNSSLKWIDETY,phage ELISA signal ratio,[1],28
EQQHDKFQMMMNIYKY,phage ELISA signal ratio,[4],23
DEWMLNETWIDYQELH,phage ELISA signal ratio,[1],20
QWMDLNDLQWTYNPWY,phage ELISA signal ratio,[3],11.2
TMAWEWIGNDVYVSHD,phage ELISA signal ratio,[2],7.8
EYKTMPWEEIMMPYNY,phage ELISA signal ratio,[6],3.85
YELSWTHTPWSHFIAT,phage ELISA signal ratio,[3],6.86
PYTWYENPLWVPSPME,phage ELISA signal ratio,[2],15.2
QFIVWENEYYEHWGGK,phage ELISA signal ratio,[2],21.1
DDMIWQWQMNPIWMMD,phage ELISA signal ratio,[3],11.5
DNHWIWKEVNPMFMKD,phage ELISA signal ratio,[1],30.4
EWFMDASGYWNNLQVS,phage ELISA signal ratio,[1],7.98
MESAFQQVMLAYYQEL,phage ELISA signal ratio,[4],21.9
WVWHDMHLSAPFQHQE,phage ELISA signal ratio,[1],3.72
EWVEWVSPWMVEHGDW,phage ELISA signal ratio,[2],17.8
PEQMEYWTWSPLHVSQ,phage ELISA signal ratio,[3],13.1
DWEAWHHNVDFAWGWV,phage ELISA signal ratio,[1],9.3
GDKSEWFRALLDEYLV,phage ELISA signal ratio,[4],21.6
WEWSQEIWLPPHMMVD,phage ELISA signal ratio,[6],12.3
MYTFEEMWMHWKLVEM,phage ELISA signal ratio,[4],23.6
EQLWWSNPLWTEGIEE,phage ELISA signal ratio,[2],16.1
DTKWNIVHWDWDTWVH,phage ELISA signal ratio,[1],16.4
VWDLDTSADYLWVWMG,phage ELISA signal ratio,[1],19.3
VDDGDWVWVHVSQQFM,phage ELISA signal ratio,[1],31.2
VWEEVMTMEQWQWHNF,phage ELISA signal ratio,[6],5.77
EPWVDWSESMWAWVNT,phage ELISA signal ratio,[1],17.6
DLMVWYDNPYYHSEMI,phage ELISA signal ratio,[2],9.37
EHLRPEMDWTYVWWEH,phage ELISA signal ratio,[3],4.35
DLDFMWWDNPVHETDL,phage ELISA signal ratio,[2],16.8
YETPEPQWLWVMNPIH,phage ELISA signal ratio,[3],14.6
MWEWTDNPSYTIPGQQ,phage ELISA signal ratio,[3],7.86
WNEWNEKEMLWESVEG,phage ELISA signal ratio,[1],37.8
HLTGQEGDWIWHWLEN,phage ELISA signal ratio,[2],10.4
VIWTWNPMAGMEAWNI,phage ELISA signal ratio,[3],5.11
NQLRFNPQWTVPNFRN,phage ELISA signal ratio,[6],3.31
WSEVWWTDLEGAMFWV,phage ELISA signal ratio,[1],16.2
GVGWAKQIEWTVSPMM,phage ELISA signal ratio,[5],3.95
DEWTWHFVEQPWHMAG,phage ELISA signal ratio,[2],7.99
IEWTHTNWEWNKMETQ,phage ELISA signal ratio,[3],11.9
WPEGIKYTWVKEHETE,phage ELISA signal ratio,[3],8.42
DWPNYPANSWKYVTWA,phage ELISA signal ratio,[1],10.2
VVNEQHGWKWMILEHE,phage ELISA signal ratio,[2],20.7
GHNEIMTIQQHATWLY,phage ELISA signal ratio,[6],5.54
EWMWMDNPGFHMTEAT,phage ELISA signal ratio,[2],13.6
FEWTSSPVWSDHQEHN,phage ELISA signal ratio,[3],11.5
QMVWHYPWEATDTHGW,phage ELISA signal ratio,[1],33.5
DWVWSDVGGHVPQVWD,phage ELISA signal ratio,[1],25
